{
  "source": "PubChem BioAssay AID1832",
  "about": "(Broad Institute, 2009)",
  "note": "In all, about 300,000 compounds went through this assay and about 1,100 (0.37%) were called active. The sample holds actives, similar compounds and a random draw of the others, so the mix is not that of the screen. Unmarked numbers belong to inactive results.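 Rule for the calls: active = inhibition past about -25% in most replicates, and total fluorescence under double the plate's negative control median (limit read from the data); inconclusive = replicates evenly split on the limit, or fluorescence at least double controls; inactive = too little inhibition in most replicates.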",
  "data": [
    {"target": "Zinc finger protein mex-5 (Caenorhabditis elegans) (UniProt Q9XUB2)", "sequence (Q9XUB2 whole entry, looked up)": "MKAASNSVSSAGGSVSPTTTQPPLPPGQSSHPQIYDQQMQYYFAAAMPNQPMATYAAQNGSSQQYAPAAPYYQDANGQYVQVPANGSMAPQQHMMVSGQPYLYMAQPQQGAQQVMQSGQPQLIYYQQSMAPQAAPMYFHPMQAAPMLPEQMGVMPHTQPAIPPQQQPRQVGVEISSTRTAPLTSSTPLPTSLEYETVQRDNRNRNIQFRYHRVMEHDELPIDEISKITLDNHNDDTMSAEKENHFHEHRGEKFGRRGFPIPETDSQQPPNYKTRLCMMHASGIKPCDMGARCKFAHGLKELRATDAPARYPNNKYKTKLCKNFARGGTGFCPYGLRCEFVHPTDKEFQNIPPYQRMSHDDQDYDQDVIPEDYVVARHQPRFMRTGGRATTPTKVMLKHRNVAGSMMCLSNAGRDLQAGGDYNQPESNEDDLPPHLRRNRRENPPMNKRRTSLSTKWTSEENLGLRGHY", "experiment": "MEX-5 zinc finger RNA-binding disruptors – biochemical, C. elegans, fluorescence polarization, MLPCN library, primary screen (AID 1832);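 note: 0% = DMSO and -100% = 5 µM competing unlabeled TCR2 RNA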", "settings": "MEX-5/FITC-TCR2 RNA binding, at 10 µM, stronger effect = lower value", "values": [
      {"molecule": "COC(=O)c1ccc(NC(=S)Nc2cccc(C)n2)cc1", "activity score (negative = inhibition of binding)": "-0.058%"},
      {"molecule": "COCCn1c(N)c(NCc2ccccc2)c(=O)[nH]c1=O", "activity score (negative = inhibition of binding)": "-67.9% (active)"},
      {"molecule": "CCCCn1c(=O)c(C(C)=O)c(O)c2ccccc21", "activity score (negative = inhibition of binding)": "0.942%"},
      {"molecule": "CCCn1c(O)c(CN2CCCC(C)C2)c(C)c(C#N)c1=O", "note": "(stereo not given)", "activity score (negative = inhibition of binding)": "-33.7% (active)"},
      {"molecule": "O=c1ccc(-c2ccc(S(=O)(=O)Nc3ccccc3)o2)n[nH]1", "activity score (negative = inhibition of binding)": "1.3%"},
      {"molecule": "CCCCC1N2CC3([N+](=O)[O-])CN1CC([N+](=O)[O-])(C2)C3(C)C", "note": "(stereo not given)", "activity score (negative = inhibition of binding)": "-0.199%"},
      {"molecule": "COc1ccc(/C=C2\\SC(=S)N(CCCC(=O)NC3CCCC3)C2=O)cc1OC", "activity score (negative = inhibition of binding)": "-48.2% (active)"},
      {"molecule": "O=C(NCCCN1CCOCC1)C1CCCN(S(=O)(=O)N2CCCCC2)C1", "note": "(stereo not given)", "activity score (negative = inhibition of binding)": "0.135%"},
      {"molecule": "COCCn1c(N)c(N(Cc2ccccc2)C(=O)C2CCCCC2)c(=O)[nH]c1=O", "activity score (negative = inhibition of binding)": "1.74%"},
      {"molecule": "COc1ccc(-c2nc(CS(=O)CC(=O)NCc3ccccc3)c(C)o2)cc1OC", "note": "(stereo not given)", "activity score (negative = inhibition of binding)": "2.34%"},
      {"molecule": "O=C(COc1ccc(Cl)cc1Cl)N/N=C/c1ccccn1", "activity score (negative = inhibition of binding)": "4.25%"},
      {"molecule": "C=CCOc1ccc(/C=C2/C(=O)ON=C2C)cc1OCC", "activity score (negative = inhibition of binding)": "-10.9%"},
      {"molecule": "O=C(N/N=C/c1ccc([N+](=O)[O-])cc1)C(=O)N1CCCC1", "activity score (negative = inhibition of binding)": "-0.216%"},
      {"molecule": "Cc1ccnc(NC(=O)c2ccc(Cl)c([N+](=O)[O-])c2)c1", "activity score (negative = inhibition of binding)": "-0.216%"},
      {"molecule": "COCCN1C=C2C(=O)C(C)(OC(=O)C3CCCC3)C(=O)C=C2C=C1c1ccsc1", "note": "(stereo not given)", "activity score (negative = inhibition of binding)": "-2.5%"},
      {"molecule": "COc1cccc(-c2nc(CS(=O)CC(=O)NCc3ccc(F)cc3)c(C)o2)c1", "note": "(stereo not given)", "activity score (negative = inhibition of binding)": "0.156%"},
      {"molecule": "CCN(CC(=O)Nc1ccc2c(c1)OCCO2)Cc1cc(=O)oc2cc(C)c(C)cc12", "activity score (negative = inhibition of binding)": "-1.63%"},
      {"molecule": "Cc1cc(NS(=O)(=O)c2ccc(NC(=S)NC(=O)c3ccc(F)cc3Cl)cc2)no1", "activity score (negative = inhibition of binding)": "-0.765%"},
      {"molecule": "O=C(CNC(=O)Cc1ccccc1)N=Nc1c(O)[nH]c2ccc(Br)cc12", "activity score (negative = inhibition of binding)": "0.589%"},
      {"molecule": "CCOCCCNC(=S)Nc1ccc2nc(N3CCN(CC)CC3)cc(C)c2c1", "activity score (negative = inhibition of binding)": "2.27%"},
      {"molecule": "O=C(C1=C(O)C(=O)N(c2ncccn2)C1c1cccs1)c1ccco1", "note": "(stereo not given)", "activity score (negative = inhibition of binding)": "-42.2% (active)"},
      {"molecule": "COc1ccc(NS(=O)(=O)c2cccc3nsnc23)cc1Cl", "activity score (negative = inhibition of binding)": "1.95%"},
      {"molecule": "O=C(Nc1ccc(OC(F)(F)F)cc1)c1ccc2c(c1)no[n+]2[O-]", "activity score (negative = inhibition of binding)": "-2.46%"},
      {"molecule": "O=S(=O)(c1ccccc1)N1CCC(c2ccccc2)CC1", "activity score (negative = inhibition of binding)": "-0.204%"},
      {"molecule": "Cc1nn(CC(=O)N2CCCCC2)c(=O)c2nn(-c3ccccc3)c(C)c12", "activity score (negative = inhibition of binding)": "-3.02%"},
      {"molecule": "CCCN1CC=C2C(C#N)=C(N)C(C#N)(C#N)C(c3cc(OC)ccc3OC)C2C1", "note": "(stereo not given)", "activity score (negative = inhibition of binding)": "-27.2% (active)"},
      {"molecule": "CC(=O)Nc1ccc(Nc2nc3c(S(=O)(=O)c4ccc(C)c(C)c4)nnn3c3ccccc23)cc1", "activity score (negative = inhibition of binding)": "-3.46%"},
      {"molecule": "Cc1c(NC(=O)c2coc(=O)c(Br)c2)c(=O)n(-c2ccccc2)n1C", "activity score (negative = inhibition of binding)": "-44.8% (active)"},
      {"molecule": "Cn1ccc(=Nc2ccc(NC(=O)c3ccc(N=c4ccn(C)c5ccc([N+](=O)[O-])cc45)cc3)cc2)cc1", "activity score (negative = inhibition of binding)": "-46.8% (active)"},
      {"molecule": "Cc1cc(NC(=O)CCC(=O)N(Cc2ccccc2)C(C(=O)NC2CCCC2)c2ccc(C)o2)no1", "note": "(stereo not given)", "activity score (negative = inhibition of binding)": "-2.13%"},
      {"molecule": "COC(=O)NNC1=CC(=O)CC(C)(C)C1", "activity score (negative = inhibition of binding)": "-6.29%"},
      {"molecule": "Cc1cc(C)c(C)c(S(=O)(=O)Nc2cccnc2)c1C", "activity score (negative = inhibition of binding)": "3.19%"},
      {"molecule": "CCN1CC=C2C(C#N)=C(N)C(C#N)(C#N)[C@H](c3ccoc3)[C@H]2C1", "activity score (negative = inhibition of binding)": "-84.8% (active)"},
      {"molecule": "COc1ccc(NC(=O)c2cn(-c3ccccc3)nc2SC)cc1", "activity score (negative = inhibition of binding)": "2.01%"},
      {"molecule": "Cc1cccc(N=Nc2c(C)[nH]n(-c3ccccc3)c2=O)c1", "activity score (negative = inhibition of binding)": "-1.5%"},
      {"molecule": "CCOC(=O)c1sc2nc(C)[nH]c(=O)c2c1C", "activity score (negative = inhibition of binding)": "-1.49%"},
      {"molecule": "CC(C)CC(=O)c1c[nH]c(C(=O)NCc2ccccc2)c1", "activity score (negative = inhibition of binding)": "-0.164%"},
      {"molecule": "Cc1nnc(SCc2ccc(C(=O)c3ccc(Cl)cc3)o2)n1-c1ccccc1", "activity score (negative = inhibition of binding)": "-1.84%"},
      {"molecule": "Cc1nn(C)cc1N1C(=O)c2cccc3c(N)ccc(c23)C1=O", "activity score (negative = inhibition of binding)": "1.83%"},
      {"molecule": "O=C(NCc1ccc2c(c1)OCO2)C(=O)NCC1OCCN1S(=O)(=O)c1ccc(F)cc1", "note": "(stereo not given)", "activity score (negative = inhibition of binding)": "-0.888%"},
      {"molecule": "Brc1ccc(C2=CC(c3ccco3)n3ncnc3N2)cc1", "note": "(stereo not given)", "activity score (negative = inhibition of binding)": "-46.2% (active)"},
      {"molecule": "COc1cccc(NC(=O)CS(=O)(=O)c2cn(CC(=O)N3CCOCC3)c3ccccc23)c1", "activity score (negative = inhibition of binding)": "-1.81%"},
      {"molecule": "CCSCc1nc(N)nc(NCCc2ccccc2)n1", "activity score (negative = inhibition of binding)": "-1.2%"},
      {"molecule": "CSc1ncc(C(=O)NCCCc2ccccc2)c(C)n1", "activity score (negative = inhibition of binding)": "-2.7%"},
      {"molecule": "Cc1ccnc(N2C(=O)c3ccc([N+](=O)[O-])cc3C2=O)c1", "activity score (negative = inhibition of binding)": "0.424%"}
    ]}
  ]
}
